# The full ranking holds about 33,000 sequences; the median of “E-score (-0.5 to 0.5)” is about -0.04, and the highest 2% start at about 0.36. The list comes from a sample in which the highest values are over-represented; it also holds similar and randomly drawn sequences.
# Biological target: T1, Hmlalpha2 (UniProt P0CY09)
# T1 sequence: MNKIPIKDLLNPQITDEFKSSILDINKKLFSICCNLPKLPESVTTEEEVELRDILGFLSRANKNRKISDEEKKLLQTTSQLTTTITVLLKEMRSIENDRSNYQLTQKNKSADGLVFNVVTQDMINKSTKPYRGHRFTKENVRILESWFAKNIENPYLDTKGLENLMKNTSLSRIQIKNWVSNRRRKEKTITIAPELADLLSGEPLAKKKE
# Assay: PBM E-score (8-mer binding enrichment) (E-score (-0.5 to 0.5)); higher = stronger / more preferred TF binding
# Settings: protein concentration: 200 nM; construct: GST-full length
# Method: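 Universal 'all 10-mer' protein binding microarrays (Agilent AMADID 015681) probed with GST-tagged S. cerevisiae TFs (full-length or DBD) made by in vitro transcription/translation (PURExpress), about 100-200 nM. Bound TF was detected with fluorescent anti-GST. Each ungapped 8-mer (which stands for itself and its reverse complement) is scored by the PBM enrichment score (E-score), a modified Wilcoxon-Mann-Whitney statistic from -0.5 to +0.5, computed with the Universal PBM Analysis Suite. Scale: above 0.35 generally sequence-specific binding.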
row,Sequence,PBM E-score
1,AACACGCA,0.412
2,GCGCGTAA,0.416
3,ACATGTCC,0.351
4,CCACGCAC,-0.0131
5,ACAAGCCT,0.227
6,CACACAAA,0.126
7,GACATGAC,0.29
8,CAAAATTC,0.15
9,ATTGAGAA,0.142
10,GTACATAA,0.377
11,ATGTTAAA,0.473
12,CTGTAGAA,0.161
13,AACACGTT,0.403
14,AGTGTTGC,0.169
15,ACATGACC,0.38
16,GTCAAGTA,0.201
17,AGCTTGTA,0.379
18,CTCTAGAC,-0.116
19,ACATGACT,0.307
20,GTATAATA,0.368
21,AAATTACG,0.309
22,CACCGACG,0.00164

row,Sequence,PBM E-score
1,CATTTACG,0.303
2,AAGTAATA,0.24
3,CCTTAGAG,-0.462
4,CCTGTAGA,0.0876
5,ATACACGA,0.432
6,ATGGAGAG,-0.115
7,ACATGGAA,0.317
8,GCATGTTA,0.464
9,CTTTGGTC,-0.0966
10,GGGTACAA,0.0999
11,ACTATGTA,0.444
12,AAGATGTA,0.268
13,AATTACGG,-0.0144
14,TAACATCA,0.338
15,GACGTGTA,0.41
16,GCCATGCA,0.0965
17,AACGAAGT,0.0804
18,AAGCGTAT,0.0488
19,AACATAAG,0.391
20,CCGATTAC,0.216
21,AGTGTTCA,0.00891
22,CTTACTCA,-0.0475

row,Sequence,PBM E-score
1,ATGACGCC,-0.105
2,AAATCCGG,-0.18
3,AAGTCGCG,0.111
4,ATACATGA,0.465
5,AGCACGCT,0.00597
6,ACAGGGAA,0.0611
7,CTTGTTAC,0.274
8,ATATATAC,0.345
9,CACATAAA,0.259
10,GAGTAATA,0.286
11,CTGTCAAC,0.198
12,CCGGGCAG,-0.165
13,GTGTATAA,0.391
14,AAATCTCA,-0.0212
15,ACTGTTAA,0.208
16,CTTGCTTC,0.0506
17,CTACAACA,0.283
18,AGTAACAA,0.288
19,CTACACAC,0.391
20,ATGCTGCA,0.0587
21,AAGAGATG,-0.0147
22,CACCGCTA,-0.0146

row,Sequence,PBM E-score
1,GCGTATAC,0.371
2,ACCATTAG,-0.0407
3,ATGTTAGA,0.358
4,AACATCTT,-0.0095
5,CGCGTATC,0.219
6,AACATCTG,0.128
7,ACGTGTGA,0.229
8,ACCGCGAT,-0.0546
9,TCCTATCA,-0.172
10,GCGTGGTA,0.0607
11,CGTTAACG,0.211
12,CGTAATTC,0.321
13,CAACACGG,0.386
14,GGCATGCA,0.128
15,CATGTTGC,0.334
16,AGATGGTG,-0.0243
17,GCCGTGAA,-0.197
18,CTAGATCC,-0.22
19,TGATTACA,0.445
20,GCGCATGA,-0.252
21,TAACACGA,0.469
22,ATTGAGCA,0.0182

row,Sequence,PBM E-score
1,GGCTTATA,-0.0133
2,CTATTCGC,-0.117
3,AGAATACC,0.0773
4,GTTATAGA,0.368
5,TCAGGAGA,-0.123
6,ATACGTAA,0.379
7,TGGTAAAA,0.266
8,ACGTCTGC,-0.182
9,ACTTTAGA,-0.0293
10,GAACACAA,0.319
11,ACTTGTGA,0.148
12,TCCAAGCA,-0.164
13,TATGTTCA,0.316
14,AAACACAT,0.314
15,AGATGTAT,0.251
16,GTGGACCA,-0.0852
17,AGACGCCG,-0.154
18,GCGTGTCA,0.382
19,CACAGGTC,-0.101
20,AACTACAC,0.42
21,ACTTAACG,0.14

# Reference: the supplement of paper PMC3334620
